{
  "source": "paper PMC7819943",
  "about": "“Rice protein-binding microarrays: a tool to detect cis-acting elements near promoter regions in rice”",
  "note": "In all, about 35,000 sequences were measured (“fluorescence intensity (a.u.)”: median about 10,000, highest 2% from about 52,000 on). The full list was thinned out, with the highest values kept by preference.",
  "data": [
    {"target": "T1, OsWOX13 (Oryza sativa, UniProt Q5QMM3 1-267)", "T1 sequence": "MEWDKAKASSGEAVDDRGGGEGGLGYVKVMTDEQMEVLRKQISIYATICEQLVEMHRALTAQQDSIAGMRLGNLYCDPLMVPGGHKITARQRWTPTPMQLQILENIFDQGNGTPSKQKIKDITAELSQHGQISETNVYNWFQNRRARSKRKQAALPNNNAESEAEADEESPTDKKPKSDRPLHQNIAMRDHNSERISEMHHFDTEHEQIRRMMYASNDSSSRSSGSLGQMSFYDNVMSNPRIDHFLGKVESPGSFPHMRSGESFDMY", "experiment": "protein-binding microarray (RPBM); PBS, 2% BSA, 51.3 ng/ul salmon testes DNA, 50 uM zinc acetate, 200 nM TF, 25 C, 1 h; high values mean tight binding", "details": "protein: recombinant; tags: N-terminal polyhistidine and DsRed monomer fusion (pET32a); label: CyDye5-dUTP incorporated in the synthesized complementary strand; 3' TTTTT single-stranded linker to array surface; dsDNA, one strand shown", "procedure,_shortened": "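Binding signal here means per-feature fluorescence intensity in arbitrary units. The values were read on an Axon 4000B scanner after a custom Agilent array, double-stranded by primer extension with Cy5-dUTP, was incubated with 200 nM protein at 25 °C for 1 h in PBS with 2% BSA, salmon testes DNA and 50 µM zinc acetate, then washed. The proteins were transcription factors with an N-terminal polyhistidine tag and DsRed, expressed in E. coli BL21-CodonPlus and purified on Ni–NTA.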", "values": [
      {"sequence": "CATGGACAACAATCATTGCCTGTTACGCGCAAAGTTCTCGCGGAGTCACCTAGTGCAG", "binding signal": "8490 fluorescence intensity (a.u.)"},
      {"sequence": "CCCGCTTGAATGGATGGCAATCAACACAAGGAACAGACCGCGGAGTCACCTAGTGCAG", "binding signal": "13700 fluorescence intensity (a.u.)"},
      {"sequence": "TACAAATTGATTGGCTATAGGTCAAATAGTGGATCCTAGACGGAGTCACCTAGTGCAG", "binding signal": "56000 fluorescence intensity (a.u.)"},
      {"sequence": "TTTAATCTTTAATATTGATTTTGCCACCAACTAAAACGGCCGGAGTCACCTAGTGCAG", "binding signal": "4660 fluorescence intensity (a.u.)"},
      {"sequence": "GTAGCAATCAAATATGGGCCGGTCAATTGTTCGCGGTAGACGGAGTCACCTAGTGCAG", "binding signal": "4130 fluorescence intensity (a.u.)"},
      {"sequence": "TAGATAGATTTAGTTTTGATAATGGATAGAGATATTGCCCCGGAGTCACCTAGTGCAG", "binding signal": "11600 fluorescence intensity (a.u.)"},
      {"sequence": "AGTTGACAGTTCCAATTAATCGTTCATGCGACCCAATTGACGGAGTCACCTAGTGCAG", "binding signal": "21500 fluorescence intensity (a.u.)"},
      {"sequence": "GAGCTATTAGATTGGCTATAGATAAATTAGAGCTAGTAGTCGGAGTCACCTAGTGCAG", "binding signal": "31600 fluorescence intensity (a.u.)"},
      {"sequence": "GTCCTATTTGACGCTTTGATTAGACAACGCTTTGTCAATTCGGAGTCACCTAGTGCAG", "binding signal": "12900 fluorescence intensity (a.u.)"},
      {"sequence": "TCCTGATTTCGCCGCCACTTGTAGCATCTGCCCGTGGGGTCGGAGTCACCTAGTGCAG", "binding signal": "5510 fluorescence intensity (a.u.)"},
      {"sequence": "GTAAATTGATTTGTATATGGCCATTTCCAACCCAAAACACCGGAGTCACCTAGTGCAG", "binding signal": "56300 fluorescence intensity (a.u.)"},
      {"sequence": "TTAGCGTCTAATTATAGGATTATTTATGATAATATTCGTCCGGAGTCACCTAGTGCAG", "binding signal": "5680 fluorescence intensity (a.u.)"},
      {"sequence": "TTATTTAATTTAGAAAATTGGAGTTACCAGTTGTTCAGTTCGGAGTCACCTAGTGCAG", "binding signal": "19500 fluorescence intensity (a.u.)"},
      {"sequence": "CTGATTAGCATGCAGGATAGGAACTGATCTGTACTTGTCGCGGAGTCACCTAGTGCAG", "binding signal": "22300 fluorescence intensity (a.u.)"},
      {"sequence": "TGTAATTGATAAATATAAATTTACTTTAGGCATGTTTGATCGGAGTCACCTAGTGCAG", "binding signal": "55700 fluorescence intensity (a.u.)"},
      {"sequence": "TAGATTAATTTGTCATCAAAACACCCTCATATAATTAATTCGGAGTCACCTAGTGCAG", "binding signal": "19200 fluorescence intensity (a.u.)"},
      {"sequence": "AACTAACAGATTATTCTATGTCGGTTTATTATAATCCAACCGGAGTCACCTAGTGCAG", "binding signal": "15700 fluorescence intensity (a.u.)"},
      {"sequence": "AAGCCTAATTAATCCATCCTTAGCAGATGTGGGTTACCGTCGGAGTCACCTAGTGCAG", "binding signal": "8630 fluorescence intensity (a.u.)"},
      {"sequence": "ACGTAATTATAATTATTTTATTGTGAGTTGTTTTATTACTCGGAGTCACCTAGTGCAG", "binding signal": "26500 fluorescence intensity (a.u.)"},
      {"sequence": "TTCCTTTGATTGATCATGAGGTGGGCTGGGGCTGAGATGGCGGAGTCACCTAGTGCAG", "binding signal": "59400 fluorescence intensity (a.u.)"},
      {"sequence": "AAAGTTTGGATTTTGATTGAAATTGAAGATGATGTGACTGCGGAGTCACCTAGTGCAG", "binding signal": "26700 fluorescence intensity (a.u.)"},
      {"sequence": "CTCAAAAGTTTGGGTTGATCGATCATTTGCCTACCGAAACCGGAGTCACCTAGTGCAG", "binding signal": "65500 fluorescence intensity (a.u.)"},
      {"sequence": "ATAAAGTGATTTAATTTTAGTTAAAGTTAAACTACTTTAACGGAGTCACCTAGTGCAG", "binding signal": "21100 fluorescence intensity (a.u.)"},
      {"sequence": "ACTGATGAAATATCAAAGTGATTGTCAGACAAAGCGCCATCGGAGTCACCTAGTGCAG", "binding signal": "25800 fluorescence intensity (a.u.)"},
      {"sequence": "GCCTAATTAGTCCATGATTAGCTATAAGTGCTACAATAACCGGAGTCACCTAGTGCAG", "binding signal": "28100 fluorescence intensity (a.u.)"},
      {"sequence": "ATTTTACAGGGTGATTTGAACATACAGTAATTATGGCCAACGGAGTCACCTAGTGCAG", "binding signal": "6520 fluorescence intensity (a.u.)"},
      {"sequence": "CCTGATTGGTTGTATTGCTTGAAGTAGACTATTGAGATTGCGGAGTCACCTAGTGCAG", "binding signal": "60200 fluorescence intensity (a.u.)"},
      {"sequence": "CTTGCTGGTACCAATTAACATGGGTATGTTTAATTTGCTGCGGAGTCACCTAGTGCAG", "binding signal": "3650 fluorescence intensity (a.u.)"},
      {"sequence": "TAAAATTAGTCAAACTTAAAGCAGTTTGATTTTGACTAAACGGAGTCACCTAGTGCAG", "binding signal": "3740 fluorescence intensity (a.u.)"},
      {"sequence": "CTTAATGTATGTTGATTTGTCATCACATGTATGATTAGGGCGGAGTCACCTAGTGCAG", "binding signal": "56400 fluorescence intensity (a.u.)"},
      {"sequence": "TGTTTTGATTGTTTCTTATTACTCCCTCCGATTATAAATACGGAGTCACCTAGTGCAG", "binding signal": "25500 fluorescence intensity (a.u.)"},
      {"sequence": "ACTAAATTGGGTTGGGGTGCCTCCTCCTTCCTTTCTTTCTCGGAGTCACCTAGTGCAG", "binding signal": "21000 fluorescence intensity (a.u.)"},
      {"sequence": "TGGAACATTGTTGATTGGCGAGCTGGCACGCATGCTAGGTCGGAGTCACCTAGTGCAG", "binding signal": "18600 fluorescence intensity (a.u.)"},
      {"sequence": "GTGTCGCCAGTGATTGCAGTTTCAGTTCGAAATTTCTCTACGGAGTCACCTAGTGCAG", "binding signal": "9490 fluorescence intensity (a.u.)"},
      {"sequence": "ACTAGTATTAAATTGACTATAAATGATTTGGAGTTAGTAGCGGAGTCACCTAGTGCAG", "binding signal": "26300 fluorescence intensity (a.u.)"},
      {"sequence": "CCCGTACGTGTTACCTAATCATGATGGGATGCCATAATACCGGAGTCACCTAGTGCAG", "binding signal": "3570 fluorescence intensity (a.u.)"},
      {"sequence": "AGCAAATTTAAATTTGATAGTATAGAATTGGTTCTGAGGTCGGAGTCACCTAGTGCAG", "binding signal": "52400 fluorescence intensity (a.u.)"},
      {"sequence": "TTTGAGTGATTGACAGGAAACAAATCCACCACTATCTGTTCGGAGTCACCTAGTGCAG", "binding signal": "62400 fluorescence intensity (a.u.)"},
      {"sequence": "TATGATTATCACAAGTAATATATAAATTATTAGTCAAGTTCGGAGTCACCTAGTGCAG", "binding signal": "33600 fluorescence intensity (a.u.)"},
      {"sequence": "TTAAAATTGATTTTAGGGGATTTTCATCTGAGCTTATGTTCGGAGTCACCTAGTGCAG", "binding signal": "55800 fluorescence intensity (a.u.)"},
      {"sequence": "AAGATGAGGTGATAGACTGACTAGCACTGAGCTTGCCCGGCGGAGTCACCTAGTGCAG", "binding signal": "14400 fluorescence intensity (a.u.)"},
      {"sequence": "GAATGATTGTGGATGATGAAATAAATACTGCTCTTGTCAGCGGAGTCACCTAGTGCAG", "binding signal": "33400 fluorescence intensity (a.u.)"},
      {"sequence": "AAAATAAATTGACAACATTCGTACAATATATATAAATATCCGGAGTCACCTAGTGCAG", "binding signal": "25900 fluorescence intensity (a.u.)"},
      {"sequence": "AAAATAAACAAATCTATCCACTAACAATTTGACATGATATCGGAGTCACCTAGTGCAG", "binding signal": "7240 fluorescence intensity (a.u.)"},
      {"sequence": "TCGATCTCCATTAATTATCCAACGACGACACGACGACGCACGGAGTCACCTAGTGCAG", "binding signal": "5720 fluorescence intensity (a.u.)"},
      {"sequence": "CCCAAATTAATCATCATGTAATAGAATGATATATTCATTGCGGAGTCACCTAGTGCAG", "binding signal": "49200 fluorescence intensity (a.u.)"}
    ]}
  ]
}
